About 83,000 compounds went through this panel and 20% of them were active in at least one assay; those are over-represented in the sample as a whole.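 How to read the values: 0–100, growth inhibition (40 = 60% inhibited); 0, no net growth; -100 to 0, cell death (-40 = 40% of starting cells died; -100 = all dead).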 Calls of active or inactive are those of the source. The calls were made as follows: active = growth percent below 10; inactive = the rest.
Experiments:
Test in all cases: NCI-60 one-dose screen, 48 h (100 = growth as untreated, 0 = no growth, -100 = all killed)
Conditions in all cases: 10 µM
NCI-H23 lung = system: NCI-H23 lung
NCI-H226 lung = system: NCI-H226 lung
HOP-62 NSCLC = system: HOP-62 NSCLC
NCI-H460 lung = system: NCI-H460 lung
HOP-92 NSCLC = system: HOP-92 NSCLC
NCI-H522 lung = system: NCI-H522 lung
A549/ATCC NSCLC = system: A549/ATCC NSCLC
786-0 renal = system: 786-0 renal
COLO 205 colon = system: COLO 205 colon
DU-145 prostate = system: DU-145 prostate
K-562 leukemia = system: K-562 leukemia
MALME-3M melanoma = system: MALME-3M melanoma
MDA-MB-231 breast = system: MDA-MB-231 breast
RXF 393 renal = system: RXF 393 renal
SF-268 CNS = system: SF-268 CNS
SF-295 CNS = system: SF-295 CNS
SF-539 CNS = system: SF-539 CNS
UACC-257 melanoma = system: UACC-257 melanoma
M14 melanoma = system: M14 melanoma

Measured: growth

CS(=O)(=O)c1nccc(-c2c(-c3cccc(OCc4ccccc4)c3)nc3sccn23)n1
active: NCI-H522 lung 5.91% | DU-145 prostate -59.6%
inactive: NCI-H23 lung 53.6% | NCI-H226 lung 50.8% | HOP-62 NSCLC 92.9% | NCI-H460 lung 103% | HOP-92 NSCLC 51.8% | A549/ATCC NSCLC 106% | 786-0 renal 86.3% | COLO 205 colon 88.4% | K-562 leukemia 47.1% | MALME-3M melanoma 58.7% | MDA-MB-231 breast 61.4% | RXF 393 renal 90.7% | SF-268 CNS 97% | SF-295 CNS 101% | SF-539 CNS 90% | UACC-257 melanoma 27.8% | M14 melanoma 72.3%

COc1cc2cc(Oc3ccc(NC(=O)Nc4cccc(C(F)(F)F)c4)cc3)c(C)nc2cc1OC
inactive: HOP-62 NSCLC 25% | 786-0 renal 15.1% | DU-145 prostate 26.7% | K-562 leukemia 11.5% | SF-268 CNS 29.2% | SF-539 CNS 11.7% | M14 melanoma 22.7%
active: NCI-H23 lung 6.78% | NCI-H226 lung -23.5% | NCI-H460 lung 2.68% | HOP-92 NSCLC -29.5% | NCI-H522 lung -17.4% | A549/ATCC NSCLC 3.09% | COLO 205 colon -20.2% | MALME-3M melanoma 7.22% | MDA-MB-231 breast -8.32% | RXF 393 renal -13.1% | SF-295 CNS -15% | UACC-257 melanoma -14.5%

O=C(NCCNC(=O)c1ccc(F)cc1)Nc1ccc(-n2cc(-c3ccncc3)c(-c3ccc(Cl)c(O)c3)n2)cc1
active: NCI-H23 lung 6.86% | NCI-H460 lung -0.482% | HOP-92 NSCLC -19% | NCI-H522 lung -29.2% | 786-0 renal -11.1% | COLO 205 colon -80.8% | DU-145 prostate 2.26% | K-562 leukemia 6.23% | MALME-3M melanoma 3.35% | MDA-MB-231 breast -29.1% | RXF 393 renal 3.36% | SF-268 CNS 5.76% | SF-295 CNS -59.1% | SF-539 CNS -37.7% | M14 melanoma -44.4%
inactive: NCI-H226 lung 24.2% | HOP-62 NSCLC 22.9% | A549/ATCC NSCLC 12.4% | UACC-257 melanoma 24.1%

COc1cc(-c2nn(-c3cccc(NC(=O)NCCNS(=O)(=O)c4ccc(Cl)cc4)c3)cc2-c2ccncc2)ccc1Cl
inactive: NCI-H23 lung 12.4% | NCI-H226 lung 27.3% | HOP-62 NSCLC 32.9% | A549/ATCC NSCLC 13.3% | DU-145 prostate 11.5% | MALME-3M melanoma 10.9% | SF-268 CNS 13.1% | UACC-257 melanoma 33%
active: NCI-H460 lung 1.86% | HOP-92 NSCLC -3.88% | NCI-H522 lung 7.66% | 786-0 renal 6.74% | COLO 205 colon -64.2% | K-562 leukemia 2.85% | MDA-MB-231 breast -2.68% | RXF 393 renal -13.6% | SF-295 CNS -44.8% | SF-539 CNS -38.5% | M14 melanoma -24.7%

O=C(CCn1cnc2c(cc(-c3ccccc3)n2-c2ccccc2)c1=O)Nc1ccc(F)cc1
active: RXF 393 renal 1.78%
inactive: NCI-H23 lung 76.1% | NCI-H226 lung 106% | HOP-62 NSCLC 13% | NCI-H460 lung 80.4% | HOP-92 NSCLC 34.2% | NCI-H522 lung 55% | A549/ATCC NSCLC 70.9% | 786-0 renal 62.7% | COLO 205 colon 103% | DU-145 prostate 85.9% | K-562 leukemia 67.3% | MALME-3M melanoma 51.4% | MDA-MB-231 breast 68.7% | SF-268 CNS 70% | SF-295 CNS 77.8% | SF-539 CNS 76.2% | UACC-257 melanoma 86.2% | M14 melanoma 73.4%

N#CCc1csc(Cc2ccccc2)n1
inactive: NCI-H23 lung 97.2% | NCI-H226 lung 101% | HOP-62 NSCLC 104% | NCI-H460 lung 102% | HOP-92 NSCLC 117% | NCI-H522 lung 88.9% | A549/ATCC NSCLC 95.1% | 786-0 renal 108% | COLO 205 colon 117% | DU-145 prostate 108% | K-562 leukemia 103% | MALME-3M melanoma 101% | MDA-MB-231 breast 114% | RXF 393 renal 119% | SF-268 CNS 100% | SF-295 CNS 106% | SF-539 CNS 104% | UACC-257 melanoma 94.5% | M14 melanoma 101%

Cc1n[nH]c(C)c1N=Nc1cccc2c1C(=O)c1ccccc1C2=O
inactive: NCI-H23 lung 84.7% | NCI-H226 lung 87.4% | HOP-62 NSCLC 96.9% | NCI-H460 lung 96.5% | HOP-92 NSCLC 92.6% | NCI-H522 lung 86.7% | A549/ATCC NSCLC 105% | 786-0 renal 101% | COLO 205 colon 104% | DU-145 prostate 101% | K-562 leukemia 85.6% | MALME-3M melanoma 124% | MDA-MB-231 breast 82.4% | RXF 393 renal 87.6% | SF-268 CNS 96.5% | SF-295 CNS 99.4% | SF-539 CNS 90.3% | UACC-257 melanoma 111% | M14 melanoma 106%

COc1ccc(-c2cc(-c3ccccc3)nc(SCCCC(=O)NO)n2)cc1
active: NCI-H23 lung -33.3% | NCI-H226 lung -8.31% | HOP-62 NSCLC -20% | NCI-H460 lung -10.3% | HOP-92 NSCLC -13.4% | NCI-H522 lung -7.67% | A549/ATCC NSCLC -2.46% | 786-0 renal -13.5% | COLO 205 colon -22.6% | DU-145 prostate 1.16% | K-562 leukemia 6.74% | MALME-3M melanoma -9.2% | MDA-MB-231 breast -0.784% | RXF 393 renal -40.8% | SF-268 CNS -18.8% | SF-295 CNS -39.6% | SF-539 CNS 0.299% | UACC-257 melanoma -3.3% | M14 melanoma -21.8%
